In the library only some 12% were active in any assay of this set; here they are far more common.
LASV entry inh: blocks Lassa virus binding to or entry into cells; Lassa virus pseudotype entry inhibition, cell reporter; Potency, µM (titrated, usually from 37.9 µM), without a hit: at the top dose activity change, negative = inhibition, hits mostly inhibitors; 1.2% of 300,000 active; AID 540256; calls by dose curve; tested in HEK293 cells; also: potency is read from the fitted curve at half-maximal effect; % is scaled to controls: 0 for no effect and ±100 for the full control effect; nearly all actives have a fitted effect of over 50% in size
Shiga inhibitor: Shiga toxin inhibition; Vero cells, Shiga toxin protein synthesis inhibition reporter; 9.2% of 290,000 active; inhibition, % at 38.7 µM; AID 2315; in the data active = inhibition mostly above about 28%, no sharp cut-off; inactive = mostly below about 43%; also: 0% is about no effect
Marburg entry inh: Marburg virus entry inhibition; Potency, µM (doses to about 37.8 µM), without a hit: at the highest dose activity change, negative = inhibition, actives largely listed as inhibitors; AID 540276; 1.8% of 300,000 active; Marburg virus pseudotyped entry inhibition, cell reporter; calls by dose curve; tested in HEK293 cells; also: potency is read from the fitted curve at half-maximal effect; % is scaled to controls: 0 for no effect and ±100 for the full control effect
Cycloheximide cs: counter-screen for Shiga toxin inhibitors: cycloheximide protein synthesis inhibition; cell reporter, cycloheximide protein synthesis inhibition counterscreen; max response, %; 12% of 300,000 active; in the data active = max response mostly above about 13%, no sharp cut-off; inactive = mostly below about 14%; also: read at 38.3 µM for the half of the compounds with a filed dose; 0% is about no effect
The depositor's hits bear a star; i = inactive; ? = inconclusive; · = no result shown; + = active, no number; ! = a repeat was not active; [ ] = dose if it differs, or a comment.

SMILES	LASV entry inh	Shiga inhibitor	Marburg entry inh	Cycloheximide cs
O=C(C1=NN[C@@H]2C(=O)N(Cc3ccccc3)C(=O)[C@H]12)c1ccc([N+](=O)[O-])cc1	-3%[46.1 µM]	1	-13%[46.1 µM]	-2
O=C(NCc1cccnc1)c1cccc(S(=O)(=O)N2CCCCC2)c1	10%	17	-7%	-3
COc1cc2c(cc1NC(=O)CCCN1C(=O)CCC1=O)oc1ccccc12	14%	79*	8%	36*
Cc1ccsc1C(=O)N1CCC(CO)(Cc2ccccc2)CC1	-26%[46.1 µM]	15	?	-3
Clc1ccc(-n2ncc3c(NCc4ccco4)ncnc32)cc1	?	-10	-4%	2
CN(C)c1ccc(NC(=O)CN2CCN(c3ccc(F)cc3)CC2)cc1	·	-7	·	-1
N/C(=N\OC(=O)c1cccs1)c1cccc(Br)c1	?	78*	?	39*
CCN(CC)C(=O)Cn1cc(S(=O)(=O)CC(=O)Nc2ccc(F)cc2F)c2ccccc21	-5%	-11	?	-2
COc1ccc(-c2cc(C(F)(F)F)nc(SCC(=O)N(C)Cc3ccccc3)n2)cc1	?	·	-10%[46.1 µM]	·
N/C(=N\OC(=O)Cc1cccs1)c1ccc([N+](=O)[O-])cc1	?	+	-1%	31*
CCOc1ccc(/C(O)=C2/C(=O)C(=O)N(CCOCCO)C2c2ccccn2)cc1 (centres undefined)	-2%	57*	1%	39*
COc1ccc2c(C)cc(SCC(=O)Nc3nsc(-c4ccccc4C)n3)nc2c1	22%[46.1 µM]	·	21%[46.1 µM]	·
CC(=O)N(C)c1ccc(NC(=S)Nc2ccccc2)cc1	0%	12	13%	1
O=C(CCc1ccc(O)c(O)c1)N/N=C/c1ccc2c(c1)OCO2	?	25	9%[46.1 µM]	33*
Cc1ccc(/C=C(\C#N)c2nc(-c3cc4c(ccc5ccccc54)oc3=O)cs2)cc1	4%[46.1 µM]	·	·	·
Cc1nn(-c2ccccc2)c(C)c1C(=O)NCCc1ccccc1	?	74*	?	33*
O=[N+]([O-])c1ccc(/C=N/Nc2nc(N3CCCCC3)nc(N3CCCCC3)n2)o1	?	-30	21µM*	-1
COc1ccc(N(CC(=O)Nc2ccc3c(c2)OCCO3)S(=O)(=O)c2c(C)noc2C)cc1	?	37	17%	11*
COc1ccc(C2(SCC(N)C(=O)O)c3ccccc3-c3ccccc32)cc1 (centres undefined)	7%[46.1 µM]	·	-5%	·
COc1cc(C(=O)Nc2ccc3c(c2)ncn3C)cc(OC)c1OC	·	·	·	9
Cc1cc(C)cc(N(CC(=O)Nc2ccc(-c3nc4ccc(C)cc4s3)cc2)S(C)(=O)=O)c1	10%	77*	?	36*
COC(=O)Cc1c(OC)ccn(CCc2c[nH]c3ccccc23)c1=O	?	103*	-14%[46.1 µM]	34*
COc1cccc(CNC(=O)Cn2ccc3cc(S(=O)(=O)N4CCCCCC4)ccc32)c1OC	·	18	·	2
COC(=O)Cc1nc(Nc2ccccc2)sc1C	4%	10	0%[14.2 µM]	12*
Cc1cc(C)n(-c2nnc(NC34CC5CC(CC(C5)C3)C4)nn2)n1	?	21*	?	37*
SMILES	LASV entry inh	Shiga inhibitor	Marburg entry inh	Cycloheximide cs
CCC(NC(=O)c1cc(COc2cncc(Cl)c2)on1)c1ccc(C)cc1 (centres undefined)	-21%	17	?	-2
CN(C)C(Cc1ccccc1)C(=O)c1ccc(-c2ccccc2)cc1 (centres undefined)	-10%	-3	?	8
O=c1c(Cl)c(N2CCOCC2)cnn1-c1nc2ccccc2[nH]1	·	73*	·	24*
O=C(Cc1sc(-c2ccccc2)nc1-c1ccccc1)Nc1ccccc1	-1%	-16	-15%	-2
O=C(CSc1ccccn1)Nc1ccc2ccccc2c1	·	77*	·	53*
c1cncc(-c2nc3cc4ccccc4cc3[nH]2)c1	-24%	62*	?	45*
COc1ccc2nc(SCC(=O)C(C)(C)C)[nH]c2c1	·	65*	·	43*
Cc1cc(NC(=O)CSc2nnc(-c3ccc(O)cc3)o2)no1	·	52*	·	+
O=C(CCc1c[nH]c2ccccc12)Nc1ncccc1O	16%[46.1 µM]	16	6%[46.1 µM]	16*
C/C(=N\NC(=O)c1ccc2c(c1)OCO2)c1cccnc1	·	90*	·	37*
O=C(Nc1cc(Oc2ccc(Cl)cc2)cc([N+](=O)[O-])c1)c1ccco1	-6%	74*	?	47*
Cc1c(C(=O)N(C)c2ccc(Cl)cc2)cnn1-c1ccccc1	-16%[46.1 µM]	·	8%[46.1 µM]	50*
O=S1(=O)[C@H]2C[C@@H]3C=C[C@@]2(CN1Cc1cccc(C(F)(F)F)c1)O3	·	14	·	12*
O=[N+]([O-])c1cccc(OCc2cn3cccnc3n2)c1	17%	14	?	20*
Cc1cccc(C)c1NC(=S)N(CCCN1CCOCC1)Cc1cccnc1	17%	-5	?	-3
CC(C)NC(=O)C1CCC(Cn2c(=O)c3sccc3n(CC(=O)Nc3ccccc3)c2=O)CC1 (centres undefined)	19%[46.1 µM]	·	·	·
O=C(/C=C/Sc1ccc(C(F)(F)F)cn1)c1ccccc1	·	36	·	22*
O=C(Nc1cccc(F)c1)Nc1ccc2c(c1)C(=O)OC2	22%	34	4%	8
NNC(=S)NC1CC2CC1C1C=CCC21 (centres undefined)	·	28	·	12*
CCOc1ccc(C(C(=O)NCC2CCCO2)N(Cc2cccc(OC)c2)C(=O)c2snc(C(N)=O)c2N)cc1 (centres undefined)	·	-6	?	-4
CC1(C)CC(=O)C(C=Nc2ccc3[nH]ncc3c2)=C(O)C1	-5%	33*	18%	37*
COc1ccc(CNCCC(c2ccc(C)cc2)c2ccco2)cc1 (centres undefined)	-20%[46.1 µM]	·	28µM*	·
CNCc1ccc(OCc2ccccc2)c(OC)c1	11%	27	?	28*
Cc1cc(C)nc(NC(=O)c2cc3ccccc3o2)n1	10%	39	?	4
O=C(Cc1ccccc1)N/N=C/c1cc(Br)cc(Cl)c1O	?	2	?	-1
SMILES	LASV entry inh	Shiga inhibitor	Marburg entry inh	Cycloheximide cs
O=C(Nc1ccc2c(c1)OCO2)C1CC(c2ccccc2Cl)=NO1 (centres undefined)	6%	48*	?	20
CC(=O)N(C1=C(Cl)C(=O)c2ccccc2C1=O)C1CCCCC1	13µM*	-6	?	0
COc1ccccc1C(=O)NNC1=C(C(=O)C(F)(F)F)CCC1	?	84*	?	17*
CC(=O)c1cccc(NS(=O)(=O)c2ccc(NC(=O)N3CCCCC3)cc2)c1	?	17	2.2µM*	-2
CNc1c([N+](=O)[O-])cnn1-c1ccccc1F	12%	43	9%[46.1 µM]	41*
O=[N+]([O-])c1cccc(CNc2ccc3c(c2)CCC3)c1	0%	+	1%	19
O=C(Nc1nc2ccccc2s1)c1cnccn1	?	53*	6.5µM*	32*
OCCC1CN(Cc2ccc(Oc3ncccn3)cc2)CCN1Cc1ccc(F)c(F)c1 (centres undefined)	·	18	·	-1
